Hits are enriched below; roughly 9% of the tested compounds scored in any of these assays.
12-LOX inh = inhibitors of human 12S-lipoxygenase ALOX12 | P18054 | purified 12hLO, xylenol orange hydroperoxide absorbance | Potency, µM (top dose mostly 108 µM), for the others: top-dose activity change, negative = inhibition, most hits filed as inhibitors | hit rate 1.1% among 580,000 | AID 1671190; note: % is set by controls: 0 for no effect and ±100 for the full control effect
Target sequence (P18054 whole entry, looked up): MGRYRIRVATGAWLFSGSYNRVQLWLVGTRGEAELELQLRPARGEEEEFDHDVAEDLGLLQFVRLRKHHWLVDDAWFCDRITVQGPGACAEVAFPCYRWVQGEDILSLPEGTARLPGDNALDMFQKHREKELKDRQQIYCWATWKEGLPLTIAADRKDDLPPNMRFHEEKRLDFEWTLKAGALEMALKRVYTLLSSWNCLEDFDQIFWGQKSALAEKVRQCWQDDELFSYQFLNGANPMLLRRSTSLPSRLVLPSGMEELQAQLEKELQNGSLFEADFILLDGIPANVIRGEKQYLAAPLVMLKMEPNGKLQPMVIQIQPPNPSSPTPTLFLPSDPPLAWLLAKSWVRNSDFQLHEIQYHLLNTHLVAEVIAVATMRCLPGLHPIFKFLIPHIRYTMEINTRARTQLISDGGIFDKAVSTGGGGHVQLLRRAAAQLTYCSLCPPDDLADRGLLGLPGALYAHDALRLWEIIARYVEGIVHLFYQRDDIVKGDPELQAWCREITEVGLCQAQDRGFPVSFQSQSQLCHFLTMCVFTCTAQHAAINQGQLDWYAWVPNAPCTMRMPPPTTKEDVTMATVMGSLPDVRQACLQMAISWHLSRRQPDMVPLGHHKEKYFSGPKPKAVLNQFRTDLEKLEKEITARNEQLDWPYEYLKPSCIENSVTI
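Purified human 12hLO at 150 nM in 25 mM Hepes, 0.01% Triton X-100, pH 7.0, preincubated 15 min at room temperature with compound. Reaction started with 40 uM arachidonic acid, 30 min at room temperature. Hydroperoxide measured by Fe-xylenol orange, 573/405 nm absorbance ratio.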
JMJD2A Tudor = JMJD2A Tudor domain (human) inhibition; AID 504339; AlphaScreen JMJD2A-Tudor / H3K4me3 peptide binding; hit rate 4.4% among 390,000; Potency, µM (doses to about 114 µM), without a hit: at the highest dose activity change, negative = inhibition, most hits filed as inhibitors; O75164; note: % is set by controls: 0 for no effect and ±100 for the full control effect; nearly all actives have a fitted effect of over 50% in size
BAZ2B inh = inhibitors of human BAZ2B bromodomain; AlphaScreen BAZ2B-H3K14Ac peptide displacement; Potency, µM (titrated, usually from 114 µM), without a hit: top-dose activity change, negative = inhibition, hits mostly inhibitors; hit rate 4.4% among 360,000; note: % is set by controls: 0 for no effect and ±100 for the full control effect; nearly all actives have a fitted effect of over 60% in size
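AlphaScreen displacement: compounds (up to 110uM) incubated 30 min at room temperature with a preformed 50 nM BAZ2B/50 nM biotinylated H3K14Ac peptide complex in PBS pH 7.4 with Tween-20. Donor and acceptor beads at 10 ug/mL final added, 20 min light-protected before reading.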
G9a inh = blocks human histone lysine methyltransferase G9a. Q96KQ7. G9a H3K9 monomethylation, AlphaScreen, 2 h. Potency, µM (doses to about 102 µM), for the others: top-dose activity, negative = inhibition, most hits filed as inhibitors. hit rate 8.8% among 350,000; note: % is set by controls: 0 for no effect and ±100 for the full control effect; nearly all actives have a fitted effect of over 75% in size
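Readings reflect AlphaScreen signal from monomethyl-H3K9 antibody detection. HMT at 20 nM; substrate b-H3K9 500 nM; cofactor SAM 20 uM; 2 h RT reaction; compounds tested as titrations in qHTS with 15 min preincubation.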
HP1b chromo inh = blocks HP1-beta chromodomain binding to methylated histone tails | P83916 | AlphaScreen HP1-beta / biotin-H3K9me3 peptide binding | Potency, µM (highest dose often 114 µM), without a hit: at the highest dose activity change, negative = inhibition, hits mostly inhibitors | hit rate 0.56% among 390,000; note: nearly all actives have a fitted effect of over 70% in size
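HP1-beta protein (50 nM final) preincubated 30 min at room temperature with biotinylated H3(1-18)K9me3 peptide (50 nM) in PBS pH 7.4, 0.01% Tween-20, then compound added for 30 min. AlphaScreen streptavidin donor/nickel chelate acceptor beads (10 ug/mL final), 30 min dark, luminescence read.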
PLK1 PBD block = blocks phosphopeptide binding to human PLK1 polo-box domain; Plk1 PBD binding of FITC phosphopeptide, fluorescence polarization; Potency, µM, without a hit: max response, negative = inhibition, usual class: inhibitors; hit rate 2.8% among 360,000; note: series mostly up to about 57 µM; % is set by controls: 0 for no effect and ±100 for the full control effect; nearly all actives have a fitted effect of over 65% in size
Starred values were filed as active, the others as inactive; i = inactive; ? = inconclusive; · = no result given; ! = not confirmed by another sample; [ ] = remark or other dose. Calls come from the whole dose curve; as a rule, active = well fitted curve in the direction sought with a large enough effect; inconclusive = small, poorly fitted or top-dose-only effect, or another doubt; inactive = no such curve, though single readings can be large; an effect the other way counts as inactive or inconclusive. Potency is the fitted concentration of half-maximal effect.

SMILES	12-LOX inh	JMJD2A Tudor	BAZ2B inh	G9a inh	HP1b chromo inh	PLK1 PBD block
Cc1csc2c(=O)sc(NC(=O)c3ccco3)nc12	403%	-6%	-1%	50µM*	16%	-26%
CCCCn1c(=O)nc2n(-c3ccc(Br)cc3)c3ccccc3cc-2c1=O	?	2%	2%	8%[59 µM]	4%	·
Cc1ccc(-c2nc3c(c(SCC(=O)Nc4cccc(C(=O)O)c4)n2)Cc2cccc(C)c2O3)cc1	·	3.2µM*	7.1µM*	10µM*	?	·
CCn1ncc(NC(=S)Nc2ccc(OC)c(OC)c2)c1C(N)=O	?	?	79µM*	45µM*	0%	-25%
CCCCn1c(NCCC)nc2c1c(=O)[nH]c(=O)n2C	14%	-4%	11%	14%[59 µM]	24%	-10%
CCOC(=O)c1c(NC(=O)CSc2nnc(-c3cccnc3)o2)sc(C(C)=O)c1C	4%	18µM*	?	10%[59 µM]	?	12µM*
O=C(Nc1cc2c(cc1Br)OCCCO2)c1cccnc1	i	-6%	-35%	13%	30%	2%
CCNC(=O)NC[C@H]1O[C@H](Cc2cc(-c3ccc(F)cc3)on2)CC[C@@H]1O	4%[176 µM]	·	·	·	·	·
COc1ccc(NC2CCCN(C(=O)c3ccc(C)nc3)C2)cc1 (configuration not stated)	-19%	-14%	-21%	40µM*	8%	-1%
CCOc1ccc(OCC)c(NC(=O)CN2CCN(c3cccc(C)c3)CC2)c1	?	7.9µM*	40µM*	3.5µM*	25µM*	-18%
COc1ccc2c(c1)C=C(CN1CCN(Cc3ccccc3C)C(CCO)C1)CO2 (configuration not stated)	38%	50µM*	?	?	-30%	-27%
COc1cc(CN(C)Cc2cccc3ccccc23)cc([N+](=O)[O-])c1O	3%	?	?	71µM*	-9%	-19%
O=C(COC(=O)CCC1CCCC1)Nc1cccc(S(=O)(=O)N2CCOCC2)c1	-13%	-4%	5%	?	24%	-3%
c1ccc(CSc2nnc(-c3ccco3)n2Cc2ccco2)cc1	-19%	-32%	?	50µM*	-1%	-3%
CC(C)c1ccc(NC(=S)NCCc2c[nH]c3ccccc23)cc1	35µM*	?	35µM*	45µM*	?	-10%
CCc1ccc(C2CC(c3ccc(C)cc3)n3nc(N)nc3N2)cc1 (configuration not stated)	-18%	?	·	·	-16%	24µM*
NC(=O)c1ccc(NC(=O)COC(=O)CCCN2C(=O)c3cccc4cccc(c34)C2=O)cc1	-3%	-5%	3%	-7%[59 µM]	16%	-17%
CCN(CC)CC(=O)NCC1(c2ccccc2)CCCC1	0%	-11%	-13%	-41%	36%	-12%
CON(C)c1nc(Oc2ccc(=O)[nH]n2)nc(N(C)C)n1	-4%	-23%	20%	-1%[12.7 µM]	19%	-1%
CC1(C)N([O-])C2=C(c3ccccc3C2=O)[N+](=O)C1(C)C	?	-8%	13%	79µM*	-2%	11µM*
Cc1ccccc1Cn1ccc(NC(=O)c2cc3ncc(Br)cn3n2)n1	7%	-11%	50µM*	-37%	33%	-1%
Cc1n[nH]c(=S)n1/N=C/c1ccccc1	1%	4µM*	-7%	10µM*	24%	-9%
CC1=NN(c2ccc(C(F)(F)F)cn2)C(=O)C1	0%	79µM*	8.9µM*	-7%	40%	-18%
C=C/C(C)=C/C[C@H]1C(=C)CCC2[C@](C)(C(=O)O)CCC[C@@]21C (some centres not stated)	·	?	?	-12%[12.7 µM]	34%	19µM*
O=C(c1ccccc1)c1ccc(OCCO)cc1	-4%	-3%	-13%	2%	30%	1%
SMILES	12-LOX inh	JMJD2A Tudor	BAZ2B inh	G9a inh	HP1b chromo inh	PLK1 PBD block
C[N+]1(CCC(=O)c2ccccc2)CCCCC1	?	?	-2%	2µM*	?	12µM*
O=C(CN1CCC2(CC1)OCCO2)c1c[nH]c2ccccc12	54%	1%	5%	?	39%	-7%
O=C(COC(=O)Cn1cnc2ccccc21)Nc1ccc2c(c1)C(=O)c1ccccc1C2=O	-14%	-11%	-12%	?	29%	-7%
COc1ccc(NC(=O)CNCc2ccc(Cl)cc2)cc1S(=O)(=O)N1CCOCC1	?	3.5µM*	·	·	?	5%
COC(CNS(=O)(=O)c1cc2c3c(c1)CCN3C(=O)CC2)OC	7%	-29%	-6%	10%	1%	21µM*
O=C(CSc1nc2ncccc2[nH]1)NCCc1ccccc1	20%	-13%	2%	·	25%	-10%
CCn1c2ccccc2c2cc(/C=N/n3cnnc3)ccc21	0%	-18%	2%	13%[59 µM]	15%	-9%
CC(C)n1nc(C(=O)Nc2nc3ccc(S(C)(=O)=O)cc3s2)c2ccccc2c1=O	-5%	-13%	-6%	-31%[12.7 µM]	13%	-2%
Cc1cccc(NC(=S)NCC2(C)CCCC3(C)c4ccc(C(C)C)cc4CCC23)c1 (configuration not stated)	16µM*	·	·	·	·	·
Cn1c(-c2ccccc2)nc2cnccc21	11%	-4%[11.4 µM]	0%	-9%[12.7 µM]	5%	24µM*
CCOC(=O)c1sc(C)c2c1NC1(CCCCC1)NC2=O	1%	-17%	-4%	8%[59 µM]	7%	-5%
COc1cc(C)ccc1OCCOc1c(C)cccc1Cl	-12%	87%	112%	·	207%	1%
O=C(OCCCOc1ccc(F)cc1)c1ccc(O)cc1O	?	-6%	6%	·	32%	-10%
Cc1ccc(-c2nnc(Nc3ccccc3)c3ccccc23)cc1S(=O)(=O)N1CCN(C)CC1	-26%	-16%	-2%	?	6%	·
CC1=C(C(=O)OC(C)C)C(c2ccsc2)NC(=O)N1C (configuration not stated)	1%	1%	4%	0%[59 µM]	23%	-1%
O=C1c2ccccc2NC(c2cccc(F)c2)N1Cc1ccco1 (configuration not stated)	?	-25%	56µM*	?	13%	-9%
CCCn1c(/C=C/c2ccco2)nc2ccccc21	?	-24%	9%	8.9µM*	15%	-15%
O=C(O)c1ccc(Nc2ncnc3c2cnn3Cc2ccccc2)cc1	-11%	50µM*	-12%	32µM*	?	30µM*
CS(=O)(=O)c1ccc(C(=O)Nc2nc(-c3ccco3)c(-c3ccco3)s2)cc1	?	?	40µM*	10µM*	40µM*	-27%
CC1CCN(C(=O)c2ccc(N3C(=O)C4CCC(C)CC4C3=O)cc2)CC1 (configuration not stated)	15%	9%	1%	·	28%	0%
CCOC(=O)c1cc(S(=O)(=O)N(C)c2ccccc2)[nH]n1	-28%	-7%	-14%	?	-4%[57 µM]	·
Cc1[nH]c(C)c(S(=O)(=O)NCCc2ccccc2)c1C(=O)N1CCCCC1	13%	-32%	-11%	·	11%	?
COc1ccc2oc(=O)c(-c3nc(-c4ccc(C)c(C)c4)cs3)cc2c1	-12%	36%	37%	91%[59 µM]	60%	·
COc1ccc(C2C(C#N)=C(N)OC3=C2C(=O)CC(C)(C)C3)c2ccccc12 (configuration not stated)	7.9µM*	·	·	·	·	·
Clc1cccc(CN2CCCCCC2)c1	?	40µM*	?	11µM*	-37%	-4%

Compound activity (PubChem BioAssay)
